CSC inhib = cancer stem cell inhibition; inhibition, % at 7.5 µM; 300,000 tested, 1.1% active; cancer stem cell-like cells viability, luminescence; in the data active = inhibition above about 75%; inconclusive = no clear call, values can overlap the other calls; tested in HMLE shEcad cells
Beta cell apopt = beta cell apoptosis inhibition; AID 435005; 300,000 tested, 0.8% active; protection from apoptosis, % (test concentration not listed); INS-1E cytokine-induced death, ATP luminescence, 48 h; percent of positive-control rescue, neutral wells zero;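 active = Every replicate reaches about 75%, or at least half do and their mean reaches it too, limit read from the data; inconclusive = At least half of replicates reach the limit but their mean does not; inactive = Under half of replicates reach the limit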;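 also: higher means more ATP so stronger rescue from cytokine killing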
A1 inh = inhibitors of the anti-apoptotic protein A1, read as caspase activation. MEF A1-2A-BIM cells, Caspase-Glo 3/7 luminescence, 3 h; percent of clofoctol response, vehicle zero. caspase activation, % (test concentration not listed). 330,000 tested, 0.066% active;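 active = over half of replicate activation scores above 10%, or exactly half above 10 with the replicate mean above 10; inconclusive = replicate mean below 10 yet half the replicates above 10; inactive = over half of replicates below 10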
Mdm2 MdmX PPI = human Mdm2/MdmX binding inhibition | inhibition, % at 8 µM | 330,000 tested, 3% active | SaOS-2 split-luciferase Mdm2/MdmX complementation, luminescence | O15151+Q00987 | AID 485346;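 active = inhibition of at least 50% at 8 µM in the primary screen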
aSyn UTR inh = MLPCN primary screen, SNCA 5' untranslated region. inhibition, % (tested at 7.5 µM). 300,000 tested, 0.82% active. alpha-synuclein 5'UTR reporter, inhibitor activity; in the data active = inhibition above about 60%; inconclusive = no clear call, values can overlap the other calls;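 also: H4 neuroglioblastoma cells stably carrying SNCA 5'UTR luciferase fusion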
Mdm2 MdmX conf = human Mdm2/MdmX binding inhibition, confirmed | 10,000 tested, 55% active | shares compounds with Mdm2 MdmX PPI | AID 489028 | luminescent assay | inhibition, % at 8 µM; in the data active = inhibition above about 40%
FLuc counter = full-length luciferase inhibition in Mdm2/MdmX counter-screen; SaOS-2 full-length luciferase counterscreen, luminescence; 6,200 tested, 77% active; shares compounds with Mdm2 MdmX PPI; inhibition, % at 8 µM; AID 504607;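 active = mean inhibition at 8 µM reaching about 37%, which flags the compound as non-specific, limit read from the data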;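 also: p53-null SaOS-2 cells with luciferase driven by a doxycycline-inducible promoter; compound on cells about two nights before reading with doxycycline added after day one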
A number is an active result; . = inactive; ? = inconclusive; / = no result shown. The list is not random: actives were taken first. Their share in the collection is about 4.1%.

SMILES | CSC inhib | Beta cell apopt | A1 inh | Mdm2 MdmX PPI | aSyn UTR inh | Mdm2 MdmX conf | FLuc counter
CCOC(=O)c1c(NC(=O)COc2ccccc2)sc2c1CC(C)(C)NC2(C)C | . | . | . | 77 | . | 41 | 54
COc1cc(OC)c2c(-c3ccccc3)cc(=O)oc2c1C(CCN1CCOCC1)c1ccc(N(C)C)cc1 (stereo not given) | / | / | / | . | / | / | /
Cc1ccc(-n2c(SCC(=O)N/N=C/c3c(C)nn(-c4ccccc4)c3C)nc3ccccc3c2=O)cc1 | ? | . | . | 65.7 | . | 46.8 | 67.8
CC1CC(C)CN(CC(O)COCc2ccccc2F)C1 (stereo not given) | . | . | . | . | . | / | /
CCC(=O)NC(c1cccs1)c1ccc2cccnc2c1O (stereo not given) | 106.1 | 106.6 | . | 81.9 | 79.6 | 84.3 | .
COc1cccc(Sc2ccccc2CN(C)C)c1 | . | . | . | . | . | / | /
C[C@H](CO)N1C[C@H](C)[C@@H](CN(C)CC2CCCCC2)Oc2c(NC(=O)Cc3ccccc3)cccc2C1=O | / | / | / | . | / | / | /
O=C(Nc1ccc(OC(F)(F)F)cc1)Nc1cccnc1 | . | . | . | . | . | / | /
Cc1cc(C)cc(S(=O)(=O)c2cn(C)c3cc(N4CCN(C)CC4)c(F)cc3c2=O)c1 | . | . | . | 96 | . | . | /
C=CCN(Cc1ccc(OC)c(OC)c1)C(=O)c1cc2cc(F)ccc2[nH]1 | . | . | . | . | . | / | /
Cc1c(C#N)c(O)n(CCO)c(=O)c1N=Nc1ccc2c(c1)COC2=O | . | . | . | 90.9 | . | . | /
Cc1nn(-c2ccccc2)c(C)c1/C=N/NC(=O)CSc1nc2ccccc2c(=O)n1-c1ccc(Br)cc1 | . | . | 7.1 | 74.2 | . | 65.2 | 74.2
Cc1cc(/C=C2\SC(=S)N(C)C2=O)c(C)n1-c1ccc(O)cc1 | . | . | . | 84.5 | . | 80.8 | 50.3
O=C(C1=C[C@@H](c2ccc(Br)cc2)C[C@@H](OCCCCO)O1)N1CCN(Cc2ccccc2)CC1 | . | . | . | 55 | . | 50 | 66
CN(C)c1ccc2nc3ccc(=[N+](C)C)cc-3sc2c1 | 96 | / | . | 53 | . | . | /
O=C(CCCN1C(=O)/C(=C/c2cccs2)SC1=S)Nc1cccc(O)c1 | . | . | . | 89 | . | 80 | 73
COc1cc(OC)cc(C(=O)N2CCN(C(=O)c3cccc(F)c3)CC2)c1 | . | . | . | . | . | / | /
O=C(OCCCOC(=O)c1ccccc1O)c1ccccc1O | . | . | . | . | . | / | /
CC(C)N(C(=O)[C@H]1C[C@H](CC(=O)NCC23CC4CC(CC(C4)C2)C3)C(=O)N2CCc3c([nH]c4cc(CCC(=O)N(C)C)ccc34)[C@]12C)C(C)C | / | / | / | 81 | / | 43 | 60
COc1ccc(C(C(=O)NCC2CCCO2)N(Cc2cccs2)C(=O)c2snc(C(N)=O)c2N)cc1OC (stereo not given) | . | . | . | . | . | / | /
CCN1CCc2c(C#N)c(NCc3ccccc3)nc(N(CC)CC)c2C1 | . | . | . | . | . | / | /
Cn1c(=NC(=O)CCl)sc2ccccc21 | . | . | . | 98 | . | 97 | .
CSc1nc(N(C)NC(=O)c2ccc(Cl)cc2)c2ccccc2n1 | . | . | . | 62.2 | 92.6 | 56.5 | 87.8
CCOC(=O)C1=C(CCl)NC(=O)NC1c1ccc2c(c1)OCO2 (stereo not given) | . | . | . | 59 | . | . | /
Cc1ccc(NC(=O)C2CCN(S(=O)(=O)c3cc([N+](=O)[O-])ccc3Cl)CC2)nc1 | . | . | . | 70.7 | / | 55.7 | 42.4
SMILES | CSC inhib | Beta cell apopt | A1 inh | Mdm2 MdmX PPI | aSyn UTR inh | Mdm2 MdmX conf | FLuc counter
CC(C(=O)c1ccc(-c2ccccc2)cc1)[n+]1ccccc1 (stereo not given) | . | . | . | . | . | / | /
COc1ccc(-c2cc3c(=O)n(CC(=O)NCCCc4ccccc4)ncn3n2)cc1 | / | . | / | . | . | / | /
Nc1[nH]n2c(=O)cc(-c3ccccc3)nc2c1N=Nc1ccc(S(N)(=O)=O)cc1 | . | . | . | . | . | / | /
CCOc1ccc2nc(N3CCCC(C(=O)NCCCN4CC(C)CC(C)C4)C3)sc2c1 (stereo not given) | . | / | . | 53 | . | . | /
O=C(NC(=S)Nc1ccc2c(c1)C(=O)c1ccccc1C2=O)c1ccc(F)cc1 | . | . | . | 68.5 | . | . | /
Cn1nc(-c2ccccc2)c(CSc2ccccc2Cl)c1Cl | . | . | . | 53 | . | 65 | 56

Source: PubChem (several laboratories)
